Screening results (PubChem)
TRHR enhancer – TRH receptor (human) allosteric enhancement. P34981. TRHR cells, fluo-8 calcium fluorescence, EC20 TRH enhancement. enhancement, % at 2 µM. 0.66% of 360,000 active. AID 493056; in the data active = enhancement above about 30%; also: 0% is about no effect
Target sequence (P34981 whole entry, looked up): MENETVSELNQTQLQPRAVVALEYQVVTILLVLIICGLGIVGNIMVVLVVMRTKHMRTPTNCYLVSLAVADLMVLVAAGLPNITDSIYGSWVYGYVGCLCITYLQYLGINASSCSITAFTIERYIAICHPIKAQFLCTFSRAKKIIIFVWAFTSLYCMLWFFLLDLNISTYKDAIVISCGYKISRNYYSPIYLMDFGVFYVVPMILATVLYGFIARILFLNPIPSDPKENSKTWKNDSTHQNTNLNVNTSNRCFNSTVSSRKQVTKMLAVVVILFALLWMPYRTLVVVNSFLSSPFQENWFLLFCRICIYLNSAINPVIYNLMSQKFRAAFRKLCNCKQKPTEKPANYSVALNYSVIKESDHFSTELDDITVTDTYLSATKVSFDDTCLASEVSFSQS
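TRHR-expressing cells loaded with fluo-8 calcium dye were read kinetically (ex 480/em 530) during compound addition, then stimulated with an EC20 of TRH (10 nM final). Enhancement of the Gq-mediated intracellular calcium response was scored.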
TRHR agonist – activates the human TRH receptor; TRHR cells, calcium flux fluo-8, FDSS agonist mode; AID 493084; 0.18% of 360,000 active; P34981; activation, % at 2 µM; also: 0% is about no effect
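In this calcium-flux screen, cells bearing human TRHR are dye-loaded with fluo-8, baselined for 10 cycles, then exposed to library compounds; positive kinetic calcium responses during the agonist phase mark hits, with TRH as control.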
D1 antag – antagonists of human D1 dopamine receptor | P21728 | HEK293 TREx D1 cells, calcium flux, dopamine EC80; active compounds read low | activity change, negative = inhibition, % at 10 µM | 3.2% of 360,000 active; in the data active = activity change below about -30%; also: % is scaled to controls: 0 for no effect and ±100 for the full control effect
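Kinetic fluorescence of a calcium dye serves as the read-out. D1-expressing Hek293 Trex cells, induced overnight at 30 C, are exposed to compound for 180 s before an EC80 dopamine addition, then read 180 s further.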
D1 agonist – agonists of human D1 dopamine receptor | activation, % at 2 µM | HEK293 T-REx D1 cells, calcium flux, agonist mode | 1% of 360,000 active | AID 504660 | P21728; also: 0% is about no effect
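Inducible HEK293 T-REx D1 cells, force-coupled to calcium signalling, were plated at 4000 cells/well with tetracycline and held overnight at 30 C. After no-wash calcium dye loading, compound-evoked calcium rise over 180 s flagged agonists.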
Glioma ERSR ind – induces the endoplasmic reticulum stress response in human glioma cells; Potency, µM, for the others: top-dose activation, usual class: activators; 0.02% of 420,000 active; U87-MG GRP78 promoter luciferase reporter, 16 h; active = well fitted activation curve with a large enough effect; also: potency is read from the fitted curve at half-maximal effect; series mostly up to about 76 µM; % of control where 0% means no effect; nearly all actives have a fitted effect of over 35% in size
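ERSR induction read as luciferase luminescence (Bright-Glo, 10 min at room temperature) in stably transfected human U87-MG glioma cells exposed to compounds for 16 h, using GRP78 as sensor.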
D1 potentiator – enhances dopamine response at the human D1 receptor. P21728. HEK293 TREx D1 cells, calcium flux, dopamine EC20 potentiation. potentiation, % at 10 µM. 0.036% of 360,000 active. AID 504651; in the data active = potentiation above about 30%; also: 0% is about no effect
* hit, by the source's call; / = no result shown; ! = a repeat was not active. An excerpt weighted towards active compounds, which were near 4% of everything screened. Rule as the data show it, unless noted: active = activation above about 30%; inactive = the rest.

SMILES	TRHR enhancer	TRHR agonist	D1 antag	D1 agonist	Glioma ERSR ind	D1 potentiator
CC(C)c1ccc2occ(CC(=O)Nc3ccccc3Cl)c2c1	-3.1	0.8	-1.0	8.4	-2.9%	3.0
CN(C)CCCC1Sc2ccccc2Sc2ccccc21 (configuration not stated)	/	/	/	/	-6.5%	/
CC12CCC(=O)C=C1CCC1C2CCC2(C)C1CC1C3C(=O)N(Cc4ccccc4)C(=O)C3CC(=O)C12 (configuration not stated)	/	/	/	/	-1.9%	/
O=C(COc1cccc(C(F)(F)F)c1)Nc1ccc2[nH]ncc2c1	0.8	0.4	0.6	2.5	-3.0%	-2.0
Cc1cc(C)c2sc(N(CCCN(C)C)C(=O)CN3C(=O)c4ccccc4C3=O)nc2c1	-0.5	2.5	-6.1	42.1*	-6.2%	-6.5
O=C(CCc1nc(-c2ccccc2)no1)Nc1cc(C(F)(F)F)ccc1Cl	0.0	-0.2	14.0	60.9*	-2.8%	5.7
O=C(N/N=C/c1coc2ccccc2c1=O)c1ccccc1	-1.0	-0.1	-43.7*	1.1	-1.8%	-7.3
COCC1CCN(Cc2cn(C)nc2-c2cccc(Cl)c2)C1 (configuration not stated)	8.0	0.1	-41.6*	3.4	-1.4%	-0.9
COc1ccccc1OCCNC(=O)C1CCCCC1	-6.2	1.2	4.1	34.2*	-0.4%	-2.9
Oc1c(Br)cc(Br)cc1CNc1cnc2ccccc2c1	-3.2	-0.7	-14.2	15.6	-0.1%	-1.4
COCCN1CCN(Cc2cn(C)nc2-c2cccc(Cl)c2)CC1	-1.9	0.0	4.9	-0.4	1.1%	-5.0
O=C(C[n+]1c2ccccc2cc2ccccc21)c1ccc(F)cc1	/	/	/	/	-2.8%	/
COc1cc2c(cc1OC)CN(C(=O)[C@@H]1C[C@H](NCc3cn(C)c4ccccc34)CN1C1Cc3ccccc3C1)CC2	/	/	/	/	-3.2%	/
CCN(C#N)c1nc(NC(C)C)nc(NC(C)(C)C)n1	16.3	2.1	26.9	51.5*	-0.5%	-0.5
COc1ccc(-c2nnn(CC(=O)N(CCCN3CCOCC3)C(C(=O)NC3CCCC3)c3ccco3)n2)cc1 (configuration not stated)	-1.3	-0.6	-31.8*	3.6	-6.9%	0.9
COc1ccc(C(=O)O)cc1S(=O)(=O)Nc1ccc(C)cc1	3.8	-0.8	-69.8*	3.4	-1.6%	-10.3
Cc1cnc(NC(=O)C2CC(=O)N(c3ccc4c(c3)OCCO4)C2)s1 (configuration not stated)	/	/	/	/	-4.7%	/
Cc1ccc(S(=O)(=O)NNC(=O)c2ccc(C(=O)N(c3ccccc3)c3ccccc3)cc2)cc1	/	/	/	/	-0.2%	/
COC(=O)c1ccc(CSc2nc(C)nc3c2c(=O)n(C)c(=O)n3C)o1	-0.2	-0.1	-39.2*	2.2	-4.1%	-3.3
COc1ccc(NC(=S)N/N=C2/CCCc3c(C)cc(C)cc32)cc1	-0.6	-0.2	-39.5*	1.3	-4.9%	4.0
CCN(CC)C(=O)CN(c1cc2c(cc1OC)oc1ccccc12)S(=O)(=O)c1ccccc1	-3.6	1.1	-67.7*	2.0	-1.6%	-10.8
COc1ccc(-c2nc3cc(C)ccn3c2NC(=O)c2ccc(C)c(C)c2)cc1	3.5	0.1	9.0	1.7	-1.8%	0.2
c1ccc(COc2ccc(CNCc3cccs3)cc2)cc1	6.4	0.2	-7.2	129.1*	2.7%	41.9*
COc1cccc(/C=C/c2ccnc3ccccc23)c1OC	/	/	/	/	2.2%	/
CCOC(=O)N1CCN(C(=O)c2noc3c2COc2ccccc2-3)CC1	2.0	0.1	-30.8*	6.7	3.5%	-3.9
SMILES	TRHR enhancer	TRHR agonist	D1 antag	D1 agonist	Glioma ERSR ind	D1 potentiator
COc1ccc(CN2CCC(CO)(CCOc3ccccc3)CC2)cc1C	4.1	3.6	16.5	48.0*	-1.5%	-1.9
CCOC(=O)c1cc(S(=O)(=O)N2CCN(c3ccc(OC)cc3)CC2)[nH]n1	4.4	0.0	0.8	0.0	-5.6%	-1.9
Cc1cccc(OCCCCn2c(C3CC(=O)N(c4ccccc4Cl)C3)nc3ccccc32)c1 (configuration not stated)	32.8*	1.3	-0.8	25.2	-0.9%	-2.6
CC(CC(=O)N1CCN(c2ccccc2)CC1)S(=O)(=O)c1ccc2c(c1)NC(=O)CO2 (configuration not stated)	1.1	-0.1	-48.1*	7.4	-4.5%	-2.4
Cc1ccc(NC(=O)NC2CC(=O)N(c3ccc4c(c3)OCCO4)C2)cc1C (configuration not stated)	-1.4	-0.3	-11.6	2.9	-5.2%	2.6
CC(=O)c1ccc(S(=O)(=O)Nc2cccc(-c3ccc4nncn4n3)c2)cc1	2.5	0.1	-36.5*	0.2	-2.5%	-1.9
CN1CCN(c2ccc(NC(=O)c3cccc(S(=O)(=O)N4CCCC4)c3)cc2)CC1	0.9	-0.1	-33.6*	-0.5	-2.3%	-11.6
Cc1ccc(Cn2ccc(=O)c(OCc3c(Cl)cccc3Cl)c2C)cc1	39.2*	0.3	8.4	7.5	-0.5%	1.5
COCC(=O)Nc1cc(C(=O)N2CCCC2c2nccs2)c2c(c1)nc(-c1ccncc1)n2C (configuration not stated)	/	/	/	/	-2.2%	/
Cc1oc(C(C)(C)C)cc1C(=O)Nc1ccc2c(c1)OCO2	6.2	0.2	-32.3*	1.5	-0.8%	-8.8
CCN(CCCCO)c1nc(C)nc2c1c(C)c(C)n2-c1c(C)cc(C)cc1C	/	/	/	/	1.6%	/
CCN1CCN(c2nc3c(C)cccn3c(=O)c2/C=C(\C#N)C(=O)NCCOC)CC1	-4.7	30.0*	-1.0	14.8	-1.7%	-7.8
CCOc1ccc(-c2cc(C(=O)NCc3ccccc3Cl)c3ccccc3n2)cc1	-4.1	0.9	-36.2*	-1.7	-2.2%	-2.2
Cc1ccc2c(c1)N(C(=O)CCC(=O)NCCCN1CCOCC1)CC(C)O2 (configuration not stated)	0.5	0.0	1.2	0.8	2.9%	-12.8
CC(=O)N1c2ccccc2C(C)(c2ccc(C)cc2)CC1(C)C (configuration not stated)	-10.1	15.6	-3.8	55.5*	-0.3%	-1.1
C=CCN1C2CCCC1CC(NC(=S)Nc1ccc(Cl)cc1)C2 (configuration not stated)	2.5	2.2	-84.4*	22.7	-1.5%	-1.3
COc1cccc(C(=O)NC2CC3CCCC(C2)N3CC(=O)Nc2ccccc2C(F)(F)F)c1 (configuration not stated)	-5.1	0.1	-3.2	4.1	-6.1%	1.9
CCN(CC)S(=O)(=O)c1ccc(S(=O)(=O)N(Cc2ccccn2)Cc2ccco2)cc1	1.1	-0.6	-55.9*	30.6*	-2.2%	-12.1
N#Cc1c(N2CCCCC2)nc(N)c2c(N)nc3c(c12)CC(c1ccccc1)O3 (configuration not stated)	-9.7	-0.3	-1.4	-0.3	-2.4%	3.6
